Results as given in the antibiotic and cytotoxicity screens of Wong et al. (2023).
The campaign covered roughly 39,000 compounds. About 1,500 (3.8%) were called active. The full list was thinned out, with actives kept by preference.

tested on: HSkMC (human skeletal muscle cells); assay: cytotoxicity call (relative viability < 0.9); conditions: 10 µM

Compound | cytotoxicity call
C[C@@H]1CN([C@@H](C)CO)C(=O)Cc2cc(NC(=O)Nc3ccc(C(F)(F)F)cc3)ccc2O[C@H]1CN(C)Cc1ccc(-c2ccccc2)cc1 | active
C[C@@H]1CN([C@@H](C)CO)C(=O)c2cc(NC(=O)Cc3cn(C)c4ccccc34)ccc2O[C@H]1CN(C)Cc1ccc(-c2ccccc2)cc1 | inactive
CN(C)C(=O)C1CCN(S(C)(=O)=O)CC1 | inactive
CC(=O)O[C@H]1C[C@@]2(C)[C@@H](C[C@@H](O)[C@@H]3[C@@]4(C)CC[C@@H](O)[C@@H](C)[C@@H]4CC[C@@]32C)/C1=C(/CCC=C(C)C)C(=O)O | inactive
C[C@@H]1CCCCO[C@@H](CN(C)C(=O)Nc2cccc3ccccc23)[C@H](C)CN([C@@H](C)CO)C(=O)c2cc(NS(=O)(=O)c3ccc(F)cc3)ccc2O1 | inactive
C[C@@H]1O[C@H](O)[C@@H](F)[C@H](O)[C@@H]1O | inactive
C[C@H](CO)N1C[C@H](C)[C@H](CN(C)S(=O)(=O)c2cn(C)cn2)Oc2ccc(NS(=O)(=O)c3ccccc3)cc2CC1=O | inactive
C[C@@H]1CCCCO[C@H](CN(C)Cc2ccc3c(c2)OCO3)[C@@H](C)CN([C@@H](C)CO)C(=O)c2cc(NC(=O)NC3CCCCC3)ccc2O1 | inactive
Cc1n[nH]c(N/N=C/c2ccccn2)nc1=O | active
Cc1ccc(S(=O)(=O)Nc2ccc3c(c2)C(=O)N([C@@H](C)CO)C[C@H](C)[C@@H](CN(C)C(=O)Nc2ccc(F)cc2)OCCCC[C@H](C)O3)cc1 | inactive
C[C@@H]1CN([C@@H](C)CO)C(=O)Cc2cc(NC(=O)Nc3ccc(F)cc3)ccc2O[C@H]1CN(C)C(=O)Nc1ccc(C(F)(F)F)cc1 | inactive
COc1ccccc1S(=O)(=O)N[C@H]1CC[C@H](CCNC(=O)C2CCOCC2)O[C@H]1CO | inactive
C[C@@H]1CN([C@@H](C)CO)C(=O)Cc2cc(NC(=O)Cc3cn(C)c4ccccc34)ccc2O[C@H]1CN(C)Cc1ccc(-c2ccccc2)cc1 | inactive
Cc1ccc(S(=O)(=O)Nc2ccc3c(c2)C(=O)N([C@H](C)CO)C[C@H](C)[C@H](CN(C)Cc2ccc(C(F)(F)F)cc2)OCCCC[C@@H](C)O3)cc1 | inactive
COc1ccc(CN(C)C[C@H]2OCCCC[C@H](C)Oc3ccc(NC(=O)Nc4cccc5ccccc45)cc3C(=O)N([C@H](C)CO)C[C@H]2C)cc1 | active
C[C@H](CO)N1C[C@H](C)[C@H](CN(C)CC2CCOCC2)Oc2ncc(C#Cc3cccc(F)c3)cc2C1=O | inactive
CC(C)Oc1cccc(-n2c(CCc3c[nH]c4ccc(Br)cc34)nc3ccccc3c2=O)c1 | active
C[C@@H]1CN([C@H](C)CO)C(=O)c2cc(NC(=O)Nc3ccc4c(c3)OCO4)ccc2O[C@@H](C)CCCCO[C@@H]1CN(C)Cc1ccc(Cl)c(Cl)c1 | inactive
COc1ccc2[nH]c(=O)[nH]c(=O)c2c1 | inactive
C[C@@H]1CN([C@H](C)CO)C(=O)c2cccc(NC(=O)c3ccc(-c4nccs4)cc3)c2O[C@H]1CN(C)Cc1ccc(Oc2ccccc2)cc1 | inactive

Compound | cytotoxicity call
C[C@H]1CN([C@@H](C)CO)C(=O)Cc2cc(NS(C)(=O)=O)ccc2O[C@H]1CN(C)S(C)(=O)=O | inactive
C[C@H](CO)N1C[C@H](C)[C@H](CN(C)Cc2ccc(Cl)c(Cl)c2)Oc2ccc(NS(=O)(=O)c3ccc(F)cc3)cc2C1=O | inactive
C[C@@H]1CN([C@@H](C)CO)C(=O)c2cc(NC(=O)Nc3ccc(C(F)(F)F)cc3)ccc2O[C@@H]1CN(C)Cc1ccc(C(F)(F)F)cc1 | active
Cc1noc(C)c1S(=O)(=O)N(C)C[C@H]1Oc2ccc(NC(=O)NC3CCCCC3)cc2CC(=O)N([C@@H](C)CO)C[C@H]1C | inactive
C[C@@H]1CCCCO[C@H](CN(C)C(=O)Nc2ccc3c(c2)OCO3)[C@H](C)CN([C@@H](C)CO)C(=O)c2cc(NS(=O)(=O)c3ccc(F)cc3)ccc2O1 | inactive
Cc1ccc(S(=O)(=O)N(C)C[C@H]2Oc3ccc(N(C)C)cc3CC(=O)N([C@H](C)CO)C[C@@H]2C)cc1 | inactive
COc1ccc(S(=O)(=O)N(C)C[C@@H]2Oc3c(NC(=O)NC(C)C)cccc3C(=O)N([C@H](C)CO)C[C@@H]2C)cc1 | inactive
CN(C)CC(=O)N1[C@@H]2Cn3c(ccc(-c4ccccc4)c3=O)[C@H]1[C@@H](C(=O)N1CCOCC1)[C@@H]2CO | inactive
O=C(/C=C/c1ccc(O)c(O)c1)O[C@H]1[C@H](O)C[C@](OC(=O)/C=C/c2ccc(O)c(O)c2)(C(=O)O)C[C@H]1O | inactive
Cc1noc(C)c1S(=O)(=O)Nc1ccc2c(c1)C(=O)N([C@H](C)CO)C[C@H](C)[C@H](CN(C)S(=O)(=O)c1cn(C)cn1)OCCCC[C@@H](C)O2 | inactive
C=CCC[C@@H](Cc1ccc(F)cc1)C(=O)OC[C@@H](Cc1c[nH]c2ccccc12)NC(=O)[C@@H](CC=C)CC(=O)N[C@@H](CO)Cc1ccccc1 | inactive
C[C@@H]1CCCCO[C@H](CN(C)C(=O)Nc2ccccc2)[C@@H](C)CN([C@H](C)CO)C(=O)c2cc(NC(=O)Nc3ccc(F)cc3)ccc2O1 | inactive
CC(C)(C)c1cc(NC(=O)Nc2ccc(Oc3ccnc4nc(O)cnc34)cc2F)n(-c2ccccc2)n1 | active
COc1cc(/C=C/C(=O)N2CCC=CC2=O)cc(OC)c1OC(=O)CCCCCCCCCCC(=O)Oc1c(OC)cc(/C=C/C(=O)N2CCC=CC2=O)cc1OC | inactive
C[C@H](CO)N1C[C@H](C)[C@@H](CN(C)Cc2ccc(-c3ccccc3)cc2)Oc2ccc(NS(=O)(=O)c3ccccc3)cc2C1=O | inactive
Cc1ccc(S(=O)(=O)N(C)C[C@H]2Oc3c(NC(=O)Nc4ccc(C(F)(F)F)cc4)cccc3C(=O)N([C@H](C)CO)C[C@@H]2C)cc1 | inactive
C[C@H]1CN([C@@H](C)CO)C(=O)c2cccc(NC(=O)Nc3ccc(C(F)(F)F)cc3)c2O[C@@H]1CN(C)C(=O)Nc1ccc2c(c1)OCO2 | active
C[C@H](CO)N1C[C@H](C)[C@@H](CN(C)Cc2ccc(C(=O)O)cc2)OCCCC[C@H](C)Oc2ccc(NC(=O)CCC(F)(F)F)cc2C1=O | inactive
CC[C@@H](C)NCCCCOc1ccc(Cl)cc1C(C)(C)C | active
CS(=O)(=O)N1C[C@H]2C[C@@H](F)[C@@H](O)[C@@H]2C1 | inactive

Compound | cytotoxicity call
C[C@H](CO)N1C[C@H](C)[C@H](CN(C)CC2CC2)OCCCC[C@H](C)Oc2ccc(NC(=O)Nc3ccccc3)cc2C1=O | inactive
CCNc1cc(=N)n(CC)c2n[nH]c(N)c12 | inactive
C[C@H](CO)N1C[C@H](C)[C@@H](CN(C)Cc2ccc(Cl)c(Cl)c2)Oc2c(NC(=O)Nc3ccccc3)cccc2C1=O | active
C[C@@H]1CN([C@H](C)CO)C(=O)Cc2cc(NS(=O)(=O)c3cn(C)cn3)ccc2O[C@@H]1CN(C)S(=O)(=O)c1ccc(F)cc1 | inactive
COc1ccc(CN(C)C[C@@H]2Oc3ccc(NS(=O)(=O)c4cn(C)cn4)cc3CC(=O)N([C@@H](C)CO)C[C@H]2C)cc1 | inactive
Cc1ccc(S(=O)(=O)Nc2cccc3c2O[C@H](CN(C)C(=O)Nc2cccc4ccccc24)[C@@H](C)CN([C@H](C)CO)C3=O)cc1 | inactive
Cc1ccc(S(=O)(=O)N(C)C[C@H]2Oc3ccc(NC(=O)Nc4ccc(C(F)(F)F)cc4)cc3C(=O)N([C@H](C)CO)C[C@@H]2C)cc1 | inactive
C[C@H]1CN([C@@H](C)CO)C(=O)Cc2cc(NC(=O)Nc3ccc(C(F)(F)F)cc3)ccc2O[C@@H]1CN(C)C(=O)Nc1cccc2ccccc12 | inactive
C[C@@H]1CN([C@@H](C)CO)C(=O)c2cc(NC(=O)Nc3cccc4ccccc34)ccc2O[C@@H]1CN(C)Cc1ccc(Oc2ccccc2)cc1 | active
C[C@H](CO)N1C[C@H](C)[C@H](CN(C)Cc2ccc(Cl)c(Cl)c2)Oc2c(NC(=O)Nc3ccccc3)cccc2C1=O | inactive
COc1cccc(NC(=O)N(C)C[C@H]2Oc3cc(C#Cc4ccncc4)ccc3S(=O)(=O)N([C@@H](C)CO)C[C@H]2C)c1 | inactive
Cn1cnc(S(=O)(=O)N2C[C@H](O)COC[C@@H]3O[C@@H](CC(=O)NCc4cccc(F)c4)CC[C@H]32)c1 | inactive
C[C@@H]1CN([C@H](C)CO)C(=O)c2cccc(NC(=O)c3nc4ccccc4s3)c2O[C@@H]1CN(C)C(=O)Nc1cccc2ccccc12 | inactive
C[C@@H]1CN([C@H](C)CO)C(=O)c2cc(NS(=O)(=O)c3ccc(Cl)cc3)ccc2O[C@@H]1CN(C)Cc1ccc(Cl)c(Cl)c1 | active
C[C@@H]1CN([C@H](C)CO)C(=O)Cc2cc(NC(=O)CCCN(C)C)ccc2O[C@H]1CN(C)Cc1ccc(Oc2ccccc2)cc1 | inactive
O=C(N[C@@H](c1ccccc1)c1ccc2ccccc2n1)C1CCN(Cc2cccc(C(F)(F)F)c2)CC1 | inactive
COc1ccc([C@@H]2CC=CC[C@H](C)Oc3ccccc3C(=O)N(C)[C@@H](Cc3ccccc3)C(=O)N2)c(OC)c1 | active
C[C@H]1CCCCO[C@@H](CN(C)CC2CCCCC2)[C@@H](C)CN([C@@H](C)CO)C(=O)c2cc(NC(=O)Nc3ccc(F)cc3)ccc2O1 | inactive
CCOc1nc2ccccc2c(=O)n1CCO | inactive
Cc1noc(C)c1S(=O)(=O)N(C)C[C@H]1Oc2ccc(NS(C)(=O)=O)cc2CC(=O)N([C@H](C)CO)C[C@@H]1C | inactive
